From PubChem BioAssay
Only some compounds are listed: those with a hit (about 2.2% of all), similar ones and a draw of the others.
mIDH1 inhibitor: human IDH1 R132H inhibition; IDH1-R132H enzyme, NADPH consumption, diaphorase/resazurin fluorescence; Potency, µM (top dose mostly 76.6 µM), usual class: inhibitors; 0.093% of 390,000 active; further: nearly all actives have a fitted effect of over 65% in size
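IDH1-R132H (0.5 ug/mL dispensed) in pH 7.5 Tris buffer was preincubated 30 min with compound, then given a substrate mix of 0.016 mM NADPH and 2 mM alpha-KG for 80 min at room temperature; remaining NADPH was read by diaphorase/resazurin fluorescence.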
IL-2 act: IL-2 activation; IL-2 activation reporter assay, cell-based qHTS; stimulated with anti-CD3/CD4/CD28 beads; in transgenic mouse T cells; activation, % (series mostly up to about 46 µM); 0.065% of 360,000 active; in the data active means activation above about 50%; inconclusive means mostly about 30% to 49%
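Unstimulated transgenic mouse T cells, 750 per well, received compound and, after 60 minutes, anti-CD3/anti-CD4 bead plus anti-CD28 stimulation. EGFP and DsRed were quantified after 18 hours.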
TrxR1 substrate: rat thioredoxin reductase 1 substrate activity; O89049; purified TrxR1 substrate turnover, NADPH consumption readout; Potency, µM (titrated, usually from 114 µM); 0.01% of 390,000 active; AID 588456; further: nearly all actives have a fitted effect of over 50% in size
Target sequence (O89049 whole entry, looked up): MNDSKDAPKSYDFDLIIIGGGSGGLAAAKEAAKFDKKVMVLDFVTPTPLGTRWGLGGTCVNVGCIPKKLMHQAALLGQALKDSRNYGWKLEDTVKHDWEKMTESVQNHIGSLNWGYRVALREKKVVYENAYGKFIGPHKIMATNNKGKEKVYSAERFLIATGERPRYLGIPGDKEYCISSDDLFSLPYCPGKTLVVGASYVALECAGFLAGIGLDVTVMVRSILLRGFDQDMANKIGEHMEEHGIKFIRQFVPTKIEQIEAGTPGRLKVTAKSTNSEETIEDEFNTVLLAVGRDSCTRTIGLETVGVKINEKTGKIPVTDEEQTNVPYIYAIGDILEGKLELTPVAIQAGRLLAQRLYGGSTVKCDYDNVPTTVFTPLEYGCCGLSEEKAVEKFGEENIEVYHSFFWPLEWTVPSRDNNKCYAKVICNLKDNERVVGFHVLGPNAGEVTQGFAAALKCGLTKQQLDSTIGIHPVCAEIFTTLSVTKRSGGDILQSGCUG
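Rat TrxR1, dispensed at 90 nM, was prereduced with 400 uM NADPH (final) for 5 min at ~22 deg C, then incubated with compound 15 min before 400 uM selenite. A first-read NADPH fluorescence drop versus no-compound background flagged substrates.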
BRCA1 expr up: BRCA1 expression activation; 1.1% of 380,000 active; MCF7-BRCA1-FFLuc reporter, luminescence, 48 h; response scale: scaled: vehicle 0%, 10 µM genistein 100%; Potency, µM (titrated, usually from 46.1 µM), most hits filed as activators; further: nearly all actives have a fitted effect of over 80% in size
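Quantitative HTS in MCF7 cells stably reporting BRCA1 expression via firefly luciferase. Compound treatment lasts 48 h at 37 °C in phenol-red free MEM. Activation is expressed relative to genistein at 10 microM and DMSO.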
rTrxR1 inhibitor: rat TrxR1 inhibition; O89049; recombinant rTrxR1, NADPH fluorescence consumption, selenite substrate; Potency, µM (top dose mostly 114 µM), actives largely listed as inhibitors; 1% of 390,000 active; further: nearly all actives have a fitted effect of over 65% in size
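Rat TrxR1 (90 nM in the dispensed reagent) was pre-reduced with 400 uM NADPH for 5 min at room temperature, then incubated with compound for 15 min. After 400 uM selenite was added, NADPH fluorescence (Ex 340/Em 450 nm) was followed for 8 min.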
Giardia killer: Giardia lamblia killing; 0.15% of 340,000 active; activity change, % at 7.66 µM, hits read low; Giardia lamblia trophozoite viability; in the data active means activity change below about -80%; inconclusive means between about -30% and that limit;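 further: parasites exposed to compound for two days anaerobically before the ATP read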
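Compounds were tested on trophozoites seeded at 100 cells/well and held 48 hrs at 37 deg C anaerobically. An ATP-based luminescent kit measured the remaining live cells.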
Hits are given with their value; 0 = inactive; ? = inconclusive; - = not tested or not shown; ! = not active in a repeat; [ ] = dose if it differs, or a comment. Unless noted, the call rests on the fitted dose curve; in most records, active means well fitted curve in the direction sought with a large enough effect; inconclusive means small, poorly fitted or top-dose-only effect, or another doubt; inactive means no such curve, though single readings can be large; an effect the other way counts as inactive or inconclusive.

SMILES | mIDH1 inhibitor | IL-2 act | TrxR1 substrate | BRCA1 expr up | rTrxR1 inhibitor | Giardia killer
Cc1ccc(C2C=C(c3ccccc3)Nc3ncnn32)cc1 (configuration not stated) | 0 | 0 | 0 | 0 | 45µM | 0
CCN(CC)c1ccc2nc3c4ccccc4c(=O)cc-3oc2c1 | 0 | 0 | 0 | 0.89µM | 0 | 0
O=C(c1ccc([N+](=O)[O-])o1)N1CCN(c2nc3ccc(F)cc3s2)CC1 | 0 | 0 | 0 | 0 | ? | -89
O=[N+]([O-])c1cc(Br)c(O)c(C=Nc2ccc(N3CCOCC3)cc2)c1 | 0 | 0 | 0 | 0 | 0 | 0
Cc1ccc(-c2nnn(CCC(=O)NC(C)(C)C)n2)cc1 | 0 | 0 | 0 | 14.1µM | 0 | 0
COc1ccc(S(=O)(=O)n2nc(-c3ccco3)nc2NCc2ccc(C(C)C)cc2)cc1 | 0 | - | 0 | - | 0 | -
Fc1cccc(Cl)c1Cn1nnc(-c2ccc3c(c2)OCO3)n1 | 0 | 0 | 0 | 8.91µM | 0 | 0
COc1ccc2nc(NC(=O)c3ccc(S(=O)(=O)N4CCC(C)CC4)cc3)sc2c1 | 0 | - | 0 | 0 | 0 | -
CCOc1ccc(-n2c(-c3ccccc3)c(C)n3c4c(=O)n(C)c(=O)n(C)c4nc23)cc1 | 0 | - | 0 | 0 | 0 | -
Cc1cc(CNCCN(C)C)c(C)n1-c1cc(S(=O)(=O)N2CCOCC2)ccc1N1CCCC1 | 0 | 0 | 0 | 0 | 89µM | 0
O=C(Nc1ccc(F)c(Cl)c1)c1cc(C2CCCN(C(=O)C3CC3)C2)on1 (configuration not stated) | - | 0 | - | 2.8µM | - | -
O=C1/C(=C/c2ccco2)Oc2c1ccc(O)c2CN1CCCCC1 | 0 | 0 | 0 | 0 | ? | 0
CC(=O)N(C)C1=C(N2CCOCC2)C(=O)c2ccccc2C1=O | 0 | 0 | 0 | 0 | 0 | 0
CC(C)[C@H](NC(=O)OC(C)(C)C)c1nnc(S(=O)(=O)Cc2c(F)cccc2Cl)o1 | 0 | 0 | 0 | 0 | 0.708µM | 0
Clc1nc(Nc2ccccc2)nc(Nc2ccccc2)n1 | 0 | 0 | 0 | 0 | 0 | 0
O=C(O)COc1ccc2nsnc2c1Cl | 0 | 0 | 0 | 0 | 0 | 0
CC(=O)Nc1cccc(NC(=O)CSc2ccc(-c3ccco3)nn2)c1 | 0 | 0 | 0 | 0 | 56µM | 0
CC(=O)Nc1ccc(OCC(O)Cn2c(C)nc3ccccc32)cc1 (configuration not stated) | 0 | 0 | 0 | 0 | 0 | 0
O=c1[nH]c(=S)[nH]c2n[nH]nc12 | - | - | 0 | 0 | ? | -
CSc1ccc(/C=C2\C=Cc3ccccc32)cc1 | - | - | 0 | 0 | 0 | -
CCOC(=O)/C(=C\c1ccccc1)C(=O)c1cc(C(C)=O)c(Nc2ccccc2)s1 | 0 | 0 | 0 | 0 | 0 | 0
COc1ccc(S(=O)(=O)Nc2cc(Sc3ncn[nH]3)c(O)c3ccccc23)cc1 | - | - | 50µM | 0 | ? | 0
C/C(=N\NC(=O)c1ccccc1)c1ccc(N2CCCCC2)cc1 | 0 | 0 | 0 | 11µM | 0 | 0
O=c1cc(CO)oc(C(Nc2ccccn2)c2ccc(C(F)(F)F)cc2)c1O (configuration not stated) | 0 | 0 | 0 | 0 | 0 | 0
Cc1ccc(Cl)cc1N1CCN(c2ncnc3onc(C)c23)CC1 | 0 | - | 0 | 0 | 0 | -
SMILES | mIDH1 inhibitor | IL-2 act | TrxR1 substrate | BRCA1 expr up | rTrxR1 inhibitor | Giardia killer
CCC(C)N1C(=O)S/C(=C/c2ccc(N3CCOCC3)cc2C)C1=O (configuration not stated) | 0 | 0 | 0 | 8.91µM | 0 | 0
COC(=O)c1ccccc1NC(=O)CSc1nnc2cc(C)c3cc(C)cc(C)c3n12 | 0 | - | 0 | - | 0 | -
COc1ccccc1N1CCN(C(=O)c2cc3c(=O)n(Cc4cccs4)ccc3nc2C)CC1 | 0 | - | 0 | - | 0 | -
Cc1cc(N2CCOCC2)ccc1/C=C1\SC(=O)N(C(C)C)C1=O | 0 | ? | 0 | ? | 0 | 0
Nc1cc(OC(=O)c2ccco2)nn1S(=O)(=O)c1ccc(F)cc1 | 0 | 0 | 0 | 0 | 7.08µM | 0
COC(=O)c1c(-c2ccccc2)csc1N1C(=O)Nc2ccccc2N1O | 0 | 0 | 0 | 7.9µM | 0 | 0
CN1/C(=C\C(=O)c2cccc([N+](=O)[O-])c2)Sc2ccccc21 | 0 | 0 | 0 | 2.2µM | 0 | 0
Cc1cccc2sc(N(Cc3cccnc3)C(=O)c3cccs3)nc12 | 0 | - | 0 | - | 0 | -
C=CCN(C(=O)C1=NN(C2CCS(=O)(=O)C2)C(=O)CC1)c1nc(-c2ccc([N+](=O)[O-])cc2)cs1 (configuration not stated) | 0 | 0 | 0 | 5.01µM | 0 | 0
CCOc1ccc(N=C2NC(=O)S/C2=C\c2ccc(N(C)C)cc2)cc1 | 0 | 0 | 0 | 3.16µM | 0 | 0
CCNc1ccc(N=Nc2c(C)n(C)n(-c3ccccc3)c2=O)cc1 | 0 | 0 | 0 | 0 | 0 | -98
O=C(N/N=C1\CCCCc2ccccc21)c1ccccn1 | 0 | 0 | 0 | 13µM | 0 | 0
CCCC(=O)C1=C(c2ccc(C)c(C)c2)N(C(=O)CCC)n2c(CC)nnc2S1 | 0 | - | 0 | - | 0 | -
Cc1ccc(/C=C/C(=O)OCC(=O)N(CC(C)C)c2c(N)n(Cc3ccccc3)c(=O)[nH]c2=O)o1 | 0 | 0 | 0 | 0 | 0 | 0
C/C(=N\NC(=O)c1ccc(O)cc1)c1cccc(NC(=O)c2ccc(Cl)cc2)c1 | 0 | 0 | 0[11.4 µM] | 5.6µM | 0[11.4 µM] | 0
CCc1ccc(NCCC(=O)c2ccc(Cl)cc2)cc1 | 0 | 0 | 0 | 0 | ? | 0
Cc1ccc2cc(CN(CC3CCCO3)S(=O)(=O)c3cccc4nsnc34)c(=O)[nH]c2c1 (configuration not stated) | 0 | 0 | 0 | 0 | 0 | 0
Cc1cc(C)c(OCC(=O)OCCNC(=O)c2cccnc2)c(C)c1 | 0 | 0 | 0 | 0 | 50.1µM | 0
O=C(O)c1cc(NS(=O)(=O)c2ccc3ccccc3c2)ccc1O | 0 | 0 | 0 | 0 | 0 | 0
CNC(=O)c1nnsc1S(=O)c1ccc(Cl)cc1 (configuration not stated) | 0 | 0 | 0 | 0 | 0.355µM | 0
Cc1ccc2c(CC(=O)N(Cc3ccc(N(C)C)cc3)Cc3ccco3)coc2c1C | 0 | - | 0 | - | 0 | -
Cc1ccc(CCNC(=O)c2c[nH]c3ccc(S(=O)(=O)Nc4ccc(C)cc4C)cc3c2=O)cc1 | 0 | - | 0 | - | 0 | -
COc1cc2c(cc1N)-c1ccc(N)cc1C2 | 0 | 0 | 0 | 7.9µM | 0[11.4 µM] | 0
COc1ccc(OCCC(=O)Nc2cc(C)on2)cc1 | 0 | 0 | 0 | 0 | 0 | 0
CC1CCN(C(=O)Cn2cc(SCC(=O)NCc3ccccc3Cl)c3ccccc32)CC1 | 0 | - | 0 | - | 0 | -
COc1cccc(CNS(=O)(=O)c2ccc3[nH]c4c(c3c2)CCCCC4)c1 | 0 | - | 0 | 0 | 0 | -
CCC(C)N(CC(=O)Nc1cccc(C)c1C)C(=O)CCl (configuration not stated) | 0 | 0 | 0 | 0 | 28µM | 0
COc1ccccc1-n1c(=O)n(C)c2c(C(N)=O)nc(-c3cc(OC)c(OC)c(OC)c3)nc21 | 0 | - | 0 | 0 | 0 | -
Cn1c(=O)c2[nH]c(-c3ccc(S(=O)(=O)O)cc3)nc2n(C)c1=O | 0 | 0 | 0 | 0 | 32µM! | 0
COc1c2occc2c(OC)c2c(=O)cc(C)oc12 | 0 | 0 | 0 | 0 | 0 | 0
